In PubChem BioAssay:
Values joined by “and” are separate entries in the source; they are usually repeats but may differ in a detail not shown here. Equal values may be shown once. Inconclusive results are not listed. Active and inactive are the calls of the source.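 Rule for the calls, unless noted: active = normalized viability below 100% at a tested concentration; inactive = the rest.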

Legend:
[1] = growth inhibition of DIPG glioma cells, dose response, cell-based, SU-DIPG-XIII, MIPE4.0, CellTiter-Glo, qHTS (AID 1347061; cut-off not given, nearly all actives have AC50 up to about 37 µM;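 note: cells exposed to compound for 48 hours before readout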); settings: SU-DIPG-XIII viability, CellTiter-Glo ATP luminescence
[2] = viability loss in pontine glioma line – cell-based, SU-DIPG-XXV, MIPE5.0, CellTiter-Glo, qHTS, dose response (AID 1347065; cut-off not given, nearly all actives have AC50 up to about 26 µM;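 note: cells exposed to compound for 48 hours before ATP readout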); settings: CellTiter-Glo ATP luminescence
[3] = SU-DIPG-VI glioma cell viability, MIPE4.0 library, CellTiter-Glo luminescence, qHTS (AID 1347066; cut-off not given, nearly all actives have AC50 up to about 30 µM;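 note: cells exposed to compound for 48 hours before readout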); settings: CellTiter-Glo ATP luminescence
[4] = SU-DIPG-XXV glioma cell viability, MIPE5.0 library, qHTS (AID 1347068; cut-off not given, nearly all actives have IC50 up to about 30 µM;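 for IC50: cells exposed to compound for 48 hours before viability readout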)
[5] = sensitizers of A549 cells to miR-34 induction, primary screen, imaging, A549 dox-inducible miR-34, nuclei and caspase counts (AID 1347080;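 active = compounds whose cell count with miR-34 switched on is under 0.7 times the count with it off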); settings: A549 miR-34 inducible, Hoechst nuclei count, 48 h
[6] = survival rescue of mitochondrial mutant cells in low glucose, primary screen, MELAS cybrids, Rieske KO mouse fibroblasts, CellTiter-Glo (AID 1508586;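 active = mean z-score across replicates of 1.96 or higher in either the MELAS or the Rieske mutant cell line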;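 note: z relative to plate mean and SD of compound and empty wells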)
[7] = growth inhibition of DIPG glioma cells, dose response, cell-based, SU-DIPG-IV, MIPE4.0, CellTiter-Glo, qHTS (AID 1347063; cut-off not given, nearly all actives have AC50 up to about 30 µM;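 note: compound exposure lasted 48 hours before the viability readout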); settings: SU-DIPG-IV viability, CellTiter-Glo ATP luminescence
[8] = growth inhibition of DIPG glioma cells, dose response, cell-based, SU-DIPG-XIII, MIPE5.0, CellTiter-Glo, qHTS (AID 1347064; cut-off not given, nearly all actives have AC50 up to about 23 µM;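 for AC50: cells exposed to compound for 48 hours before the viability read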); settings: SU-DIPG-XIII viability, CellTiter-Glo ATP luminescence
[9] = JHH-DIPG-1 glioma cell viability, MIPE5.0 library, CellTiter-Glo luminescence, qHTS (AID 1347067; cut-off not given, nearly all actives have AC50 up to about 26 µM;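 note: cells exposed to compound for 48 hours before readout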); settings: JHH-DIPG-1 glioma viability, CellTiter-Glo ATP luminescence
[10] = ovarian cancer cell viability with rucaparib, profiling panel, oncology-focused library, rucaparib conditional (AID 1508598); settings: patient-derived ovarian cancer cells, CellTiter-Glo viability, 144 h, stronger effect = lower value
[11] = modifiers of HSF1 nuclear foci, imaging, Selleck Cancer Library (AID 1347162; in the data active = plate-normalised HSF1 focus index below about 0.46); settings: human cells, at 10 µM; SSMD: measured here: HSF1 foci SSMD mean; cell count: measured here: cell number; plate-normalised HSF1 focus index: stronger effect = lower value
[12] = growth inhibition of DIPG glioma cells, dose response, cell-based, JHH-DIPG-1, MIPE4.0, CellTiter-Glo, qHTS (AID 1347062; cut-off not given, nearly all actives have AC50 up to about 27 µM;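 note: cells exposed to compound for two days before readout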); settings: JHH-DIPG-1 viability, CellTiter-Glo ATP luminescence
[13] = stronger effect = lower value, cell number ratio, induced over uninduced
[14] = measured here: relative caspase fold change +Dox/-Dox
[15] = measured here: total cells with miR-34 induction, stronger effect = lower value
[16] = measured here: total cells without miR-34 induction
[17] = MELAS cybrid survival, CellTiter-Glo 48 h, stronger effect = higher value
[18] = Rieske KO mouse fibroblast survival, CellTiter-Glo 72 h
[19] = at 0.000305 µM, OCI-C5x cells, with rucaparib 10 µM, 100% = cells with rucaparib alone
[20] = at 0.000305 µM, OCI-C5x cells, without rucaparib
[21] = at 0.000305 µM, OCI-P5x cells, with rucaparib 20 µM, 100% = cells with rucaparib alone
[22] = at 0.000305 µM, OCI-P5x cells, without rucaparib
[23] = at 0.00122 µM, OCI-C5x cells, with rucaparib 10 µM, 100% = cells with rucaparib alone
[24] = at 0.00122 µM, OCI-C5x cells, without rucaparib
[25] = at 0.00122 µM, OCI-P5x cells, with rucaparib 20 µM, 100% = cells with rucaparib alone
[26] = at 0.00122 µM, OCI-P5x cells, without rucaparib
[27] = at 0.00488 µM, OCI-C5x cells, with rucaparib 10 µM, 100% = cells with rucaparib alone
[28] = at 0.00488 µM, OCI-C5x cells, without rucaparib
[29] = at 0.00488 µM, OCI-P5x cells, with rucaparib 20 µM, 100% = cells with rucaparib alone
[30] = at 0.00488 µM, OCI-P5x cells, without rucaparib
[31] = at 0.0195 µM, OCI-C5x cells, with rucaparib 10 µM, 100% = cells with rucaparib alone
[32] = at 0.0195 µM, OCI-C5x cells, without rucaparib
[33] = at 0.0195 µM, OCI-P5x cells, with rucaparib 20 µM, 100% = cells with rucaparib alone
[34] = at 0.0195 µM, OCI-P5x cells, without rucaparib
[35] = at 0.0781 µM, OCI-C5x cells, with rucaparib 10 µM, 100% = cells with rucaparib alone
[36] = at 0.0781 µM, OCI-C5x cells, without rucaparib
[37] = at 0.0781 µM, OCI-P5x cells, with rucaparib 20 µM, 100% = cells with rucaparib alone
[38] = at 0.0781 µM, OCI-P5x cells, without rucaparib
[39] = at 0.313 µM, OCI-C5x cells, with rucaparib 10 µM, 100% = cells with rucaparib alone
[40] = at 0.313 µM, OCI-C5x cells, without rucaparib
[41] = at 0.313 µM, OCI-P5x cells, with rucaparib 20 µM, 100% = cells with rucaparib alone
[42] = at 0.313 µM, OCI-P5x cells, without rucaparib
[43] = at 1.25 µM, OCI-C5x cells, with rucaparib 10 µM, 100% = cells with rucaparib alone
[44] = at 1.25 µM, OCI-C5x cells, without rucaparib
[45] = at 1.25 µM, OCI-P5x cells, with rucaparib 20 µM, 100% = cells with rucaparib alone
[46] = at 1.25 µM, OCI-P5x cells, without rucaparib
[47] = at 5 µM, OCI-C5x cells, with rucaparib 10 µM, 100% = cells with rucaparib alone
[48] = at 5 µM, OCI-C5x cells, without rucaparib
[49] = at 5 µM, OCI-P5x cells, with rucaparib 20 µM, 100% = cells with rucaparib alone
[50] = at 5 µM, OCI-P5x cells, without rucaparib

CCOC(=O)c1c(CSc2ccccc2)n(C)c2cc(Br)c(O)c(CN(C)C)c12
outcome [1]: inactive | AC50 [2]: 20.9 µM (active) | outcome [3]: inactive | outcome [4]: inactive | fold change [5, 13]: 0.89 (inactive) | fold change [5, 14]: 0.958 | cell count [5, 15]: 6100 | cell count [5, 16]: 6850 | z-score [6, 17]: -0.35 (inactive) | z-score [6, 18]: -0.358

CN(C)N=Nc1nc[nH]c1C(N)=O
outcome [1]: inactive | outcome [7]: inactive | outcome [8]: inactive | outcome [9]: inactive | fold change [5, 13]: 0.887 (inactive) and 0.898 (inactive) | fold change [5, 14]: 1.47 and 1.18 | cell count [5, 15]: 9080 and 7660 | cell count [5, 16]: 10200 and 8520 | z-score [6, 17]: -0.353 (inactive) and -0.0151 (inactive) | z-score [6, 18]: 0.329 and 0.212 | viability [10, 19]: 107% (inactive) | viability [10, 20]: 101% (inactive) | viability [10, 21]: 107% (inactive) | viability [10, 22]: 108% (inactive) | viability [10, 23]: 106% (inactive) | viability [10, 24]: 108% (inactive) | viability [10, 25]: 109% (inactive) | viability [10, 26]: 108% (inactive) | viability [10, 27]: 111% (inactive) | viability [10, 28]: 107% (inactive) | viability [10, 29]: 106% (inactive) | viability [10, 30]: 104% (inactive) | viability [10, 31]: 105% (inactive) | viability [10, 32]: 105% (inactive) | viability [10, 33]: 103% (inactive) | viability [10, 34]: 112% (inactive) | viability [10, 35]: 111% (inactive) | viability [10, 36]: 109% (inactive) | viability [10, 37]: 105% (inactive) | viability [10, 38]: 110% (inactive) | viability [10, 39]: 112% (inactive) | viability [10, 40]: 109% (inactive) | viability [10, 41]: 105% (inactive) | viability [10, 42]: 110% (inactive) | viability [10, 43]: 116% (inactive) | viability [10, 44]: 120% (inactive) | viability [10, 45]: 104% (inactive) | viability [10, 46]: 111% (inactive) | viability [10, 47]: 201% (inactive) | viability [10, 48]: 164% (inactive) | viability [10, 49]: 99.7% (active) | viability [10, 50]: 113% (inactive)

Cc1c(NC(=O)c2ccc(C(C)(C)C)cc2)cccc1-c1cn(C)c(=O)c(Nc2ccc(C(=O)N3CCOCC3)cc2)n1
outcome [1]: inactive | AC50 [7]: 10.5 µM (active) | outcome [3]: inactive | outcome [4]: inactive | fold change [5, 13]: 1.11 (inactive) | fold change [5, 14]: 0.695 | cell count [5, 15]: 5460 | cell count [5, 16]: 4900 | z-score [6, 17]: -0.54 (inactive) | z-score [6, 18]: -0.156

CCn1c(-c2nonc2N)nc2c(C#CC(C)(C)O)ncc(OC[C@H]3CCCNC3)c21
AC50 [1]: 16.6 µM (active) | AC50 [7]: 7.43 µM (active) | AC50 [8]: 2.63 µM (active) | AC50 [2]: 2.35 µM (active) | IC50 [4]: 16.6 µM (active) | SSMD [11]: 1.18 | cell count [11]: 6930 | plate-normalised HSF1 focus index [11]: 1.06 (inactive) | viability [10, 19]: 119% (inactive) | viability [10, 20]: 119% (inactive) | viability [10, 21]: 98.8% (active) | viability [10, 22]: 93.1% (active) | viability [10, 23]: 129% (inactive) | viability [10, 24]: 125% (inactive) | viability [10, 25]: 100% (inactive) | viability [10, 26]: 99.7% (active) | viability [10, 27]: 133% (inactive) | viability [10, 28]: 119% (inactive) | viability [10, 29]: 109% (inactive) | viability [10, 30]: 99.7% (active) | viability [10, 31]: 118% (inactive) | viability [10, 32]: 125% (inactive) | viability [10, 33]: 107% (inactive) | viability [10, 34]: 109% (inactive) | viability [10, 35]: 124% (inactive) | viability [10, 36]: 119% (inactive) | viability [10, 37]: 89.1% (active) | viability [10, 38]: 101% (inactive) | viability [10, 39]: 113% (inactive) | viability [10, 40]: 131% (inactive) | viability [10, 41]: 85.8% (active) | viability [10, 42]: 109% (inactive) | viability [10, 43]: 114% (inactive) | viability [10, 44]: 136% (inactive) | viability [10, 45]: 72.5% (active) | viability [10, 46]: 90.8% (active) | viability [10, 47]: 94.5% (active) | viability [10, 48]: 128% (inactive) | viability [10, 49]: 67.2% (active) | viability [10, 50]: 68.3% (active)

Cc1cn2c(-c3cn[nH]c3)cnc2c(Nc2ccc(C(=O)N3CCNCC3)cc2F)n1
AC50 [1]: 23.5 µM (active) | AC50 [3]: 18.7 µM (active)

Fc1cc(-c2cccc3ncc(-c4cnn(C5CCNCC5)c4)nc23)cc(F)c1CN1CCOCC1
AC50 [12]: 20.9 µM (active) | AC50 [7]: 18.7 µM (active) | AC50 [8]: 11.8 µM (active) | AC50 [2]: 9.34 µM (active) | AC50 [3]: 23.5 µM (active) | AC50 [9]: 13.2 µM (active) | IC50 [4]: 23.5 µM (active) | fold change [5, 13]: 0.713 (inactive) | fold change [5, 14]: 0.777 | cell count [5, 15]: 5860 | cell count [5, 16]: 8220 | SSMD [11]: -6.26 | cell count [11]: 6160 | plate-normalised HSF1 focus index [11]: 0.613 (inactive) | z-score [6, 17]: -0.567 (inactive) | z-score [6, 18]: -0.329 | viability [10, 19]: 105% (inactive) | viability [10, 20]: 114% (inactive) | viability [10, 21]: 77.7% (active) | viability [10, 22]: 90.5% (active) | viability [10, 23]: 116% (inactive) | viability [10, 24]: 118% (inactive) | viability [10, 25]: 18.8% (active) | viability [10, 26]: 18.7% (active) | viability [10, 27]: 112% (inactive) | viability [10, 28]: 114% (inactive) | viability [10, 29]: 89.3% (active) | viability [10, 30]: 99.1% (active) | viability [10, 31]: 110% (inactive) | viability [10, 32]: 112% (inactive) | viability [10, 33]: 88.8% (active) | viability [10, 34]: 91.6% (active) | viability [10, 35]: 99.8% (active) | viability [10, 36]: 115% (inactive) | viability [10, 37]: 80.3% (active) | viability [10, 38]: 96% (active) | viability [10, 39]: 114% (inactive) | viability [10, 40]: 120% (inactive) | viability [10, 41]: 80.6% (active) | viability [10, 42]: 89.7% (active) | viability [10, 43]: 124% (inactive) | viability [10, 44]: 115% (inactive) | viability [10, 45]: 68.6% (active) | viability [10, 46]: 80.5% (active) | viability [10, 47]: 29.6% (active) | viability [10, 48]: 15.6% (active) | viability [10, 49]: 17.1% (active) | viability [10, 50]: 20.9% (active)
